Measurements reported in PubChem BioAssay (Tox21).
Inconclusive results are not listed. A call without a number means that no potency is given here. Active and inactive are the calls of the source. Calls come from the whole dose curve; as a rule, active = well fitted cell-killing curve with a large enough effect in the repeat runs; inconclusive = weak or mixed curves, or effect the other way; inactive = flat fitted curve, though single readings scatter.

How the values were obtained:
[1] = cAMP Responsive Elements (CRE) small molecule antagonists, cell-based qHTS assay: qHTS cell viability counter screen (AID 2060913); note: nearly all actives have a fitted effect of over 40% in size
Outline: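 HEK293T CRE-bla, 2,000 cells/well, 18 h preincubation; cpd in DMSO + NKH477 0.25 uM final, 3 h 37 C/5% CO2; LiveBLAzer 2 h RT, then CellTiter-Glo 30 min RT, luminescence.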

[2] = cAMP Responsive Elements (CRE) small molecule agonists, cell-based qHTS assay: qHTS cell viability counter screen (AID 2060914);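 note: viability read after 3 h of compound exposure; nearly all actives have a fitted effect of over 50% in size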
Outline: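 Cells are seeded and incubated 18 h, treated with compounds in DMSO for 3 h, read for the bla reporter, then given CellTiter-Glo; luminescence is measured after 30 min at room temperature.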

Compound | Potency [1] | Potency [2]
O=CNC(N1CCN(C(NC=O)C(Cl)(Cl)Cl)CC1)C(Cl)(Cl)Cl (stereo not given) | inactive | inactive
CCC(C)(c1ccc(O)cc1)c1ccc(O)cc1 | inactive | inactive
C=CC(=O)OCCCCO | inactive | inactive
COP(=S)(Oc1cc(Cl)c(Br)cc1Cl)c1ccccc1 (stereo not given) | inactive | inactive
BrCc1ccc(Br)cc1 | – | inactive
CCC(C)(C)O | inactive | inactive
CCOC(=O)c1ccccc1S(=O)(=O)NC(=O)Nc1nc(Cl)cc(OC)n1 | inactive | inactive
CSc1nc(N=[N+]=[N-])nc(NC(C)C)n1 | inactive | inactive
CC(C)=CC1C(C(=O)OCc2cccc(Oc3ccccc3)c2)C1(C)C (stereo not given) | inactive | inactive
Oc1c(Br)cc(Br)cc1Br | inactive | inactive
COP(=O)(OC)O/C(=C\Cl)c1cc(Cl)c(Cl)cc1Cl | inactive | inactive
Nc1nc(=S)[nH][nH]1 | inactive | inactive
COc1cc(C[C@@H](C)N)c(OC)cc1Br | inactive | inactive
S=C=Nc1ccccc1 | – | inactive
CC[n+]1c(-c2ccccc2)c2cc(N)ccc2c2ccc(N)cc21 | inactive | inactive
CC(C)CC(C)N (stereo not given) | – | inactive
O=P1(N(CCCl)CCCl)NCCCO1 (stereo not given) | inactive | inactive
C[N+](=O)[O-] | inactive | inactive
CCOP(=S)(OCC)OP(=S)(OCC)OCC | inactive | inactive
ClP(Cl)(Cl)(Cl)Cl | – | inactive
CNC(=O)O/N=C/C(C)(C)SC | inactive | inactive
C[Si](Cn1cncn1)(c1ccc(F)cc1)c1ccc(F)cc1 | inactive | inactive
